From PubChem
ELG1 genotox: induces genotoxicity in HEK293T cells with luciferase-tagged ELG1; Potency, µM (series often up to 46 µM), without a hit: top-dose activity change, positive = activation, usual class: activators; 330,000 compounds, 1.3% hits; HEK293T ELG1-luciferase reporter, luminescence, 16 h; also: % of control where 0% means no effect; nearly all actives have a fitted effect of over 60% in size
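Step 1: seed 2,000 HEK293T ELG1-luciferase cells per well. Step 2: add compound or DMSO, incubate 16 hr at 37 °C. Step 3: ONE-Glo, 30 min at room temperature, read luminescence.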
ELG1 repair inh: ELG1-dependent DNA repair inhibition. AID 504467. HEK293T ELG1-luciferase reporter, luminescence, 16 h; DNA damage induced by 5-fluorouridine. 330,000 compounds, 2.3% hits. Potency, µM (doses to about 46.1 µM), for the others: at the top dose activity change, negative = inhibition, usual class: inhibitors; also: % is scaled to controls: 0 for no effect and ±100 for the full control effect; nearly all actives have a fitted effect of over 55% in size
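Overnight (16 hr) co-exposure of 2,000 cells/well to 5-fluorouridine and compound at 37 °C preceded detection. Luciferase was quantified via ONE-Glo luminescence; loss of signal denotes inhibition.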
FLuc counter: counter-screen for miR-21 project: firefly luciferase inhibitors or activators | purified FLuc, Km substrates, luminescence inhibition | Potency, µM (titrated, usually from 57.5 µM), inactives show top-dose activity change, negative = inhibition, usual class: inhibitors | 360,000 compounds, 6.9% hits | AID 588342;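 also: plate controls were vehicle for no effect and reference inhibitor for full effect; nearly all actives have a fitted effect of over 55% in size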
Target sequence (P08659 whole entry, looked up): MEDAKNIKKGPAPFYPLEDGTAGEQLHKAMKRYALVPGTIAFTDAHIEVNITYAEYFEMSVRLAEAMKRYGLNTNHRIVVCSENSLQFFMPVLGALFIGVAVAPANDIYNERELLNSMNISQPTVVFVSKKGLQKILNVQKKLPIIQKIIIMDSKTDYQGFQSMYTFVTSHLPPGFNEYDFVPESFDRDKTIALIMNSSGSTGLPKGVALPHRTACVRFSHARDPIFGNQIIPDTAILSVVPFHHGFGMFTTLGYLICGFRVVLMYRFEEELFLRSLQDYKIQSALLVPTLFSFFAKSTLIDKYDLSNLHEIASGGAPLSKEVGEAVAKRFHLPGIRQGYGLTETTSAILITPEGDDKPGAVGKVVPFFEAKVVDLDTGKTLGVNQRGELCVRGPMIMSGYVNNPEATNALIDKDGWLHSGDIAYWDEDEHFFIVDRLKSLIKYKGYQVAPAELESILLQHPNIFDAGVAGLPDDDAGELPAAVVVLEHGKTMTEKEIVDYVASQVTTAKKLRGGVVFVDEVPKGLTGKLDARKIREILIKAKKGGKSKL
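Purified P. pyralis luciferase, 10 nM final, with Km-level 10 uM D-luciferin and 10 uM ATP in 50 mM Tris acetate pH 7.5, 10 mM Mg acetate, 0.01% Tween-20, 0.05% BSA; 6-point qHTS titration about 60 µM downward; luminescence read.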
Rab9 promoter act: activates the Rab9 promoter. 320,000 compounds, 2.8% hits. AID 485297. Potency, µM (doses to about 9.22 µM), for inactives: at the top dose activation, negative = inhibition, most hits filed as activators. Huh7 Rab9 promoter-luciferase reporter, luminescence, 24 h; also: % of control where 0% means no effect; nearly all actives have a fitted effect of over 60% in size
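Steps: seed 1500 Huh7 Rab9-luc cells per well, rest 2 h at 37 °C; add compound in DMSO; incubate 24 h; add luciferase reagent, 10 min ambient; read luminescence.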
SMN2 splice up: enhancers of SMN2 splice variant expression; 210,000 compounds, 2.8% hits; AID 1458; HEK293 SMN2-luciferase splicing reporter, luminescence, 30-36 h; Potency, µM (titrated, usually from 46.1 µM), inactives show top-dose activity change, positive = activation, usual class: activators; also: % of control where 0% means no effect; nearly all actives have a fitted effect of over 55% in size
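qHTS luciferase splicing reporter: luminescence rises when SMN2 exon 7 is included in transfected HEK293 cells. Compound exposure lasted 30-36 h at 37C, with 4.5 mM final sodium butyrate as control, followed by a ONE-Glo read.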
NPC1 promoter act: activates the NPC1 promoter; Huh7 NPC1 promoter luciferase reporter, 24 h; Potency, µM (top dose mostly 9.22 µM), inactives show at the highest dose activation, hits mostly activators; 320,000 compounds, 2.4% hits; also: % of control where 0% means no effect; nearly all actives have a fitted effect of over 60% in size
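Luminescence read-out of NPC1 promoter-driven luciferase in stably transfected Huh7 cells; compounds delivered in DMSO and left 24 h at 37C, 5% CO2, qHTS titration format.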
An asterisk follows results filed as active; ? = inconclusive; / = no result shown. Compounds with a hit are over-represented: about 9.2% of the library has one in this group of screens. Calls follow the shape of the dose curve; as a rule, active = well fitted curve in the direction sought with a large enough effect; inconclusive = small, poorly fitted or top-dose-only effect, or another doubt; inactive = no such curve, though single readings can be large; an effect the other way counts as inactive or inconclusive. Potency is read from the fitted curve at half-maximal effect.

SMILES	ELG1 genotox	ELG1 repair inh	FLuc counter	Rab9 promoter act	SMN2 splice up	NPC1 promoter act
CCCCN(CC(=O)Nc1c(C)cccc1CC)C(=O)SCC	0%	-9%	0%	-2%	6%	0%
O=C(O)Cn1c(=O)cnc2ccccc21	0%	9%	0%	-5%	-7%	-6%
COc1ccccc1S(=O)(=O)Cc1ccc(C(=O)N2CCN(c3cccc(Cl)c3)CC2)o1	4%	12µM*	?	-16%	-4%	-28%
Cc1noc(NS(=O)(=O)c2ccc(NC(=O)c3ccc(F)cc3)cc2)c1C	6%	3%	/	/	/	/
Cn1c(=O)n(C)c2cc(NC(=O)c3cc4ccccc4o3)ccc21	16µM*	?	?	28%	/	14%
Cc1cc(NC(=O)C(C)C)n(-c2nc3ccccc3s2)n1	7%	17%	?	?	-6%	21%
Cc1nn2c(=O)cc(COC(=O)Cc3ccccc3)nc2s1	/	/	0%	/	/	/
O=S1(=O)CCN(Cc2csc(-c3cccs3)n2)CC1	?	?	19µM*	1.8µM*	/	1.3µM*
Cc1ccc(C(=O)N/N=C/C2=Cc3ccccc3OC2C)cc1 (stereo not drawn)	1%	0%	3µM*	28%	?	22%
CCOC(=O)N1CCC(n2c(SCC(=O)NCCc3ccc(S(N)(=O)=O)cc3)nc3ccccc3c2=O)CC1	-3%	10%	-4%	-1%	-19%	-3%
N#Cc1ccccc1CSc1nc(N)cc(N)n1	-2%	-1%	-12%	10%	/	1%
Cc1ccc(C(=O)c2cn(Cc3ccccc3F)c3cc4c(cc3c2=O)OCO4)cc1	/	/	-2%	/	4%	/
CC(C)(C)OC(=O)C[C@H]1C/C=C\C[C@@H](CC(=O)N(CCO)Cc2ccccc2)C(=O)NC[C@H](c2ccccc2)OC1=O	-4%	18µM*	/	/	/	/
Clc1ccc(OCc2cc(-c3ccccc3)no2)c(Cl)c1	?	?	0.38µM*	0.63µM*	0.5µM*	0.5µM*
CN(c1cccc(NC(=O)CN(c2cccc(Cl)c2)S(=O)(=O)c2ccccc2)c1)S(C)(=O)=O	-10%	26µM*	2%	2%	/	-2%
C1=Nc2ccccc2CN1c1ccccc1	?	?	15µM*	?	7.9µM*	?
CCCCNc1c(-c2ccc(SC(C)CC)c(OC)c2)nc2ccc(Cl)cn12 (stereo not drawn)	-1%	-14%	/	/	/	/
CCOC(=O)c1c(-c2ccc(OCC)cc2)csc1NC(=O)CCN1C(=O)c2ccccc2C1=O	-7%	12µM*	6%	-7%	-24%	-7%
N#C/C(=C(/O)c1ccco1)c1nc2ccccc2[nH]1	2%	-1%	19µM*	?	-34%	16%
COc1ccc(-c2nc(CS(=O)CC(=O)NC(C)CCc3ccccc3)c(C)o2)cc1OC (stereo not drawn)	-1%	18µM*	1%	0%	/	-1%
CCc1ccc(NC(=O)Nc2cnccn2)cc1	?	?	11µM*	3.5µM*	/	?
c1ccc(Nc2nc(-c3ccncc3)nc3ccccc23)cc1	6%	2.1µM*	-1%	-4%	-31%	-1%
O=C(Nc1ccccc1)O/N=C(\c1ccccc1)c1ccccn1	4%	?	-12%	3%	8%	-1%
Cc1cccc(/C=N\Nc2cn[nH]c(=O)c2Cl)c1	?	?	?	21%	27%	0%
O=C(OC1CCc2ccccc2C1=O)c1ccccc1O (stereo not drawn)	-32%	-3%	12µM*	-5%	5%	-4%
SMILES	ELG1 genotox	ELG1 repair inh	FLuc counter	Rab9 promoter act	SMN2 splice up	NPC1 promoter act
COc1ccc(CNC(C)C23CC4CC(CC(C4)C2)C3)c(OC)c1OC (stereo not drawn)	-9%	?	0%	0%	/	-3%
CCCCNC(=O)c1cccc(S(=O)(=O)N2CC3(C)CC2CC(C)(C)C3)c1 (stereo not drawn)	0%	-1%	2%	-6%	/	-2%
O=C(NCCOc1ccccc1)c1ccccc1NC(=O)C1CCCO1 (stereo not drawn)	9%	?	?	2.2µM*	11µM*	4µM*
CCc1nnc(NC(=O)c2ccc3c(c2)C(=O)N(C(C)(C)C)C3=O)s1	?	?	2.7µM*	3.2µM*	?	3.5µM*
Cc1ccccc1-c1noc(-c2ccccc2C(=O)NCC2CCCO2)n1 (stereo not drawn)	-8%	0%	15µM*	-1%	/	1%
COc1ccc(OCc2cccc(C(=O)O)c2)cc1	/	?	0.03µM*	1µM*	0.04µM*	0.0006µM*
N/C(=N\OC(=O)CCCOc1ccccc1)c1cccc(Br)c1	-1%	-5%	?	0%	10%	-2%
Cc1ccccc1Nc1nc(N2CCOCC2)nc(N2CCOCC2)n1	0%	?	1%	-4%	/	1%
CCN(CC)c1ccc2nc3c4ccccc4c(=O)cc-3oc2c1	0.82µM*	?	0.48µM*	1.1µM*	/	0.56µM*
O=C(Nc1ccc(SC(F)F)cc1)C12CCC(CC1)C2	6%	?	11µM*	30%	16%	28%
Nc1nc(-c2ccccc2)cn1N	-1%	?	-20%	6%	-2%	8%
C=CCc1ccc(OCC(O)COCC)c(OC)c1 (stereo not drawn)	18µM*	?	19µM*	?	13µM*	?
CCOC(=O)c1sc(-c2ccc(Br)cc2)cc1N	?	?	4.8µM*	2.8µM*	13µM*	2.2µM*
CCOc1ccc(NC(C)=O)cc1	2%	13%	4%	-2%	8%	-1%
Cc1csc(NC(=O)c2ccoc2C)n1	?	?	?	?	13µM*	?
COc1ccc(C)cc1NC(=O)C1CCN(S(=O)(=O)c2cccc3cccnc23)CC1	-10%	23µM*	-5%	0%	-15%	-2%
COC(=O)c1ccccc1S(=O)(=O)N1CCC(C(=O)NC2CCCCC2C)CC1 (stereo not drawn)	2%	0%	4%	-3%	/	-2%
COc1ccc(N(CC(=O)Nc2cccc(N(C)S(C)(=O)=O)c2)S(=O)(=O)c2ccc(C)cc2)cc1	-5%	?	0%	-3%	/	-1%
COCCN1CC(C(=O)NCCc2nc(C)c(C)s2)CCC1=O (stereo not drawn)	1%	14%	-1%	-5%	/	-3%
O=C(NCc1ccco1)C1CCN(C(=O)c2ccc([N+](=O)[O-])cc2)CC1	0%	10%	4%	11%	/	1%
N#CCc1c(C#N)c(N)nc(N2CCN(S(=O)(=O)c3ccccc3)CC2)c1C#N	0%	9.2µM*	3%	0%	-1%	-1%
Cc1ccccc1NC(=O)n1ncc2cc(Cl)ccc21	5%	?	21µM*	14%	/	10%
